Hit rate of the full screen: of about 330,000 compounds, about 3,800 (1.2%) were called active. This is one part of a sample in which actives are shown more often than they occur. Cut-off read from the data, not from the text of the source: active = inhibition above about 15%; inconclusive = no clear call, values can overlap the other calls; inactive = below that.
What follows are molecules tested against NAD-dependent protein deacylase sirtuin-5, mitochondrial (Homo sapiens) (UniProt Q9NXA8) (assay: blockers of sirtuin-5 deacylase activity – biochemical, fluorescence imaging, single point, set 5, primary screen (AID 652115)). Details: Purified SirT5, succinyl-peptide AMC, trypsin-coupled fluorescence; at 15 µM; stronger effect = higher value.
NAD-dependent protein deacylase sirtuin-5, mitochondrial (Homo sapiens), sequence (Q9NXA8 whole entry, looked up): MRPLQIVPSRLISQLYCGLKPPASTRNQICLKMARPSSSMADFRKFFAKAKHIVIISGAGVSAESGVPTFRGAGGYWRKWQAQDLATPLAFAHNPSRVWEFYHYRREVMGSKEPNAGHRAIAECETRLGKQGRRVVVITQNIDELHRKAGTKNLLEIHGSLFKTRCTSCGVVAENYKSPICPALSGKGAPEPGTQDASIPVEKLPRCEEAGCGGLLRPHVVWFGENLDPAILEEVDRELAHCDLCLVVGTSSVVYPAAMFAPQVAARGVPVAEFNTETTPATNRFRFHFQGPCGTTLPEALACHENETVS
In the case of `Clc1ncn(CCOc2ccccc2)c1Cl`, the inhibition is reported as -0.177% (inactive). In the case of `C[C@@H]1CN([C@@H](C)CO)C(=O)c2cccc(NC(=O)c3cnccn3)c2O[C@H]1CN(C)Cc1ccc(-c2ccccc2)cc1`, the inhibition is reported as -1.19% (inactive). With `COc1ccccc1OCC(=O)OCc1cc(-c2ccco2)on1` the inhibition was 18.8% (active). `CN(C)S(=O)(=O)N1CCN(c2ccc([N+](=O)[O-])cc2)CC1` was tested, and the inhibition was 17.4% (active). For `O=C(NCCc1ccc(F)cc1)c1ccc(S(=O)(=O)N2CCCCC2)cc1`, the inhibition was -0.792% (inactive). In the case of `Cc1ccccc1S(=O)(=O)N[C@H]1CC[C@H](CCn2cc(-c3ccc(F)cc3)nn2)O[C@H]1CO`, the inhibition is reported as -0.59% (inactive). `C[C@H](CO)N1C[C@H](C)[C@H](CN(C)Cc2ccc(Oc3ccccc3)cc2)Oc2c(NC(=O)CCCCCC(=O)Nc3ccccc3N)cccc2C1=O` was tested, and the inhibition was 10.2% (inactive). For `O=C(C[C@@H]1CC[C@@H]2[C@H](COC[C@H](O)CN2S(=O)(=O)c2ccc(Oc3ccccc3)cc2)O1)NCCN1CCCCC1`, the inhibition was -3.74% (inactive). With `COc1ccc(CN(C)C[C@H]2Oc3c(NS(=O)(=O)c4ccc(Cl)cc4)cccc3C(=O)N([C@H](C)CO)C[C@H]2C)cc1` the inhibition was -3.94% (inactive). With `C[C@@H]1CN([C@H](C)CO)C(=O)c2cccc(NC(=O)CCCCCC(=O)Nc3ccccc3N)c2O[C@H]1CN(C)Cc1ccc(Oc2ccccc2)cc1` the inhibition was 28.2% (active). `C[C@@H]1CCCCO[C@H](CN(C)S(=O)(=O)c2ccc(F)cc2)[C@H](C)CN([C@@H](C)CO)C(=O)c2cc(NS(=O)(=O)c3ccccc3)ccc2O1` was tested, and the inhibition was 4.58% (inactive). `CCCC#Cc1ccc2c(c1)O[C@@H](CN(C)S(=O)(=O)c1cccc(OC)c1)[C@H](C)CN([C@@H](C)CO)S2(=O)=O` was tested, and the inhibition was 0.047% (inactive). In the case of `COc1ccc2c3c(n(C)c2c1)[C@H](CO)N(C)CC31CN(S(=O)(=O)c2cccc(C)c2)C1`, the inhibition is reported as 4.2% (inactive). In the case of `COc1cccc(S(=O)(=O)N2CCC3(CC2)CN[C@H](CO)c2c3c3ccc(OC)cc3n2C)c1`, the inhibition is reported as 1.64% (inactive). For `C[C@H]1CN([C@@H](C)CO)C(=O)Cc2cc(NS(=O)(=O)c3ccccc3)ccc2O[C@H]1CN(C)Cc1ccc(C(=O)Nc2ccccc2N)cc1`, the inhibition was 18.7% (active). With `COc1cc(C)c(CN2CCN(C(=O)CCC(=O)c3ccc(C)s3)CC2)cc1OC` the inhibition was 19.2% (active). In the case of `C[C@H]1CN([C@@H](C)CO)C(=O)Cc2cc(NC(=O)Cn3cnnn3)ccc2O[C@H]1CN(C)Cc1ccc(C(=O)O)cc1`, the inhibition is reported as 18% (active). For `C[C@H](CO)N1C[C@H](C)[C@H](CN(C)C(=O)Nc2ccc3c(c2)OCO3)Oc2cc(C#Cc3ccncc3)ccc2S1(=O)=O`, the inhibition was -1.42% (inactive). With `COCCN1C(=O)N[C@@H](c2ccccc2)C(C(=O)OC)=C1C` the inhibition was -1.66% (inactive). `COc1ccc(/C=C2\SC(=S)N(CC(=O)NNC(=O)c3ccncc3)C2=O)cc1` was tested, and the inhibition was 36.3% (active). For `C[C@@H]1CN([C@@H](C)CO)C(=O)c2cc(NC(=O)Cc3ccccc3)ccc2O[C@H]1CN(C)Cc1ccc(Cl)c(Cl)c1`, the inhibition was 14.1% (inactive). With `C[C@H]1CN([C@@H](C)CO)S(=O)(=O)c2ccc(C#CC3CCCC3)cc2O[C@H]1CN(C)C(=O)Cc1ccncc1` the inhibition was -0.107% (inactive). In the case of `Cc1cccc(S(=O)(=O)N2C[C@@H]3[C@H](c4ccccc42)[C@@H](CO)N3C(=O)c2ccccc2)c1`, the inhibition is reported as 2.62% (inactive). For `C[C@@H]1CN([C@@H](C)CO)S(=O)(=O)c2ccc(C3=CCCC3)cc2O[C@@H]1CN(C)Cc1ccncc1`, the inhibition was 0.906% (inactive). With `Cc1noc(C)c1NC(=O)N(C)C[C@H]1OCCCC[C@@H](C)Oc2ccc(NC(=O)NC(C)C)cc2C(=O)N([C@@H](C)CO)C[C@H]1C` the inhibition was 1.72% (inactive). With `CCOc1ccc(/C=C2\SC(=S)N(NC(=O)c3ccncc3)C2=O)cc1OC` the inhibition was -1.31% (inactive). In the case of `Cc1sc2c(c1C)c(=O)n(-c1ccccc1)c(=O)n2CC(=O)NCC1CCCO1` (configuration not stated), the inhibition is reported as -4.65% (inactive). `COc1ccc(S(=O)(=O)Nc2ccc3c(c2)C(=O)N([C@@H](C)CO)C[C@H](C)[C@@H](CN(C)S(=O)(=O)c2ccc(C)cc2)OCCCC[C@@H](C)O3)cc1` was tested, and the inhibition was 4.83% (inactive). In the case of `COc1ccc(S(=O)(=O)NCC(=O)NCc2cc(=O)n(C)c(=O)n2C)cc1F`, the inhibition is reported as -2% (inactive). For `C[C@@H](O)C#Cc1ccc2c(c1)O[C@@H](CN(C)Cc1cccnc1)[C@@H](C)CN([C@@H](C)CO)S2(=O)=O`, the inhibition was -2.24% (inactive). `CO[C@H]1CN(C)C(=O)c2ccc(NC(=O)c3cnccn3)cc2OC[C@H](C)N(C)C[C@@H]1C` was tested, and the inhibition was 0.983% (inactive). With `C[C@H](CO)N1C[C@H](C)[C@@H](CN(C)Cc2ccc(C(=O)O)cc2)Oc2ccc(NC(=O)Cn3cnnn3)cc2CC1=O` the inhibition was 0.832% (inactive). With `O=C(Nc1ccc(C(F)(F)F)cc1)N[C@@H]1CC[C@H](CCNC(=O)c2ccccc2F)O[C@@H]1CO` the inhibition was 0.363% (inactive). With `C[C@@H]1CN([C@H](C)CO)C(=O)CCCn2cc(nn2)CO[C@@H]1CN(C)Cc1ccccc1C(=O)O` the inhibition was -0.401% (inactive). For `COC(=O)C(CC#Cc1ccc2c(c1)[C@]1(C(=O)N2)[C@H](c2ccccc2OCCO)N2[C@H](c3ccccc3)[C@H](c3ccccc3)OC(=O)[C@H]2[C@@H]1C(N)=O)C(=O)OC`, the inhibition was 19.5% (active). With `CNC(=O)C[C@@H]1CC[C@H]2[C@H](COc3ccc(NC(=O)c4cccc(OC)c4)cc3C(=O)N2C)O1` the inhibition was 2.09% (inactive). `C[C@@H]1CN([C@H](C)CO)S(=O)(=O)c2ccc(-c3cccc(F)c3)cc2O[C@H]1CN(C)S(=O)(=O)c1ccc(F)cc1` was tested, and the inhibition was 16.1% (active). For `C[C@H]1CN([C@@H](C)CO)C(=O)c2cc(C#CC3CCCCC3)cnc2O[C@H]1CN(C)S(=O)(=O)c1ccccc1`, the inhibition was 13.2% (inactive). For `COc1ccc(NC(=O)N[C@@H]2CC[C@H](CCn3cc(-c4ccc(OC)cc4)nn3)O[C@@H]2CO)cc1`, the inhibition was 31.3% (active). `CO[C@@H]1CN(C)C(=O)c2cc(NS(=O)(=O)CC(F)(F)F)ccc2OC[C@H](C)N(Cc2ccccn2)C[C@@H]1C` was tested, and the inhibition was 2.12% (inactive). With `Cc1ccc(Cn2cc(CN3CC(N4CCN(C)CC4)CS3(=O)=O)nn2)cc1` (configuration not stated) the inhibition was 3.71% (inactive). `CCC(=O)N1[C@@H]2CN(C(=O)Nc3ccc(Cl)cc3)c3ccccc3[C@@H]2[C@@H]1CO` was tested, and the inhibition was -1.71% (inactive). In the case of `COc1ccc(NC(=O)N(C)C[C@@H]2OCCCC[C@H](C)Oc3ccc(NC(=O)c4ccccc4)cc3C(=O)N([C@H](C)CO)C[C@H]2C)cc1`, the inhibition is reported as 3.2% (inactive). In the case of `CCOC(=O)[C@]12CCCC=C1N(CCC1=CCCCC1)C(=O)[C@H](CC(=O)N1CCCCC1)C2`, the inhibition is reported as -0.497% (inactive). `COc1ccc(NC(=O)N(C)C[C@H]2OCc3ccccc3-c3ccccc3C(=O)N([C@H](C)CO)C[C@@H]2C)cc1` was tested, and the inhibition was 1.71% (inactive). `Cc1ccccc1NC(=O)CN1C(=O)N/C(=C\c2cccn2-c2cccc(C(=O)O)c2)C1=O` was tested, and the inhibition was 18.5% (active). `C[C@@H]1CN([C@@H](C)CO)C(=O)c2cc(C#C[C@@H](C)O)cnc2O[C@H]1CN(C)CC1CCOCC1` was tested, and the inhibition was -2.03% (inactive). For `C[C@H](NC(=O)C[C@@H]1CC[C@H](NC(=O)CN2CCOCC2)[C@H](CO)O1)c1ccccc1`, the inhibition was -3.17% (inactive). In the case of `O=S(=O)(NC1CC1)c1ccc2c3c(cccc13)CC2`, the inhibition is reported as -2.65% (inactive). In the case of `COc1ccc(NC(=O)c2ccccc2CC[N+](=O)[O-])cc1`, the inhibition is reported as -2.27% (inactive). `CO[C@H]1CC[C@H]2CCOc3c(C#N)cccc3C(=O)N(C)CC3(CCCCC3)CC(=O)N(C)C[C@@H]1O2` was tested, and the inhibition was -0.489% (inactive). In the case of `C[C@H]1CN([C@@H](C)CO)C(=O)c2cc(C3=CCCCC3)cnc2O[C@@H]1CN(C)C(=O)c1ccc(F)cc1`, the inhibition is reported as 1.19% (inactive). For `Cc1ccc(SCCC(=O)NC(C(C)C)C(C)C)cc1`, the inhibition was 15.4% (active). With `C[C@H]1CN([C@@H](C)CO)C(=O)c2cccc(NC(=O)Nc3ccc(C(F)(F)F)cc3)c2O[C@H]1CN(C)C(=O)NC1CCCCC1` the inhibition was 2.24% (inactive). With `C[C@@H]1CCCCO[C@@H](CN(C)Cc2ccc3c(c2)OCO3)[C@@H](C)CN([C@@H](C)CO)C(=O)c2cc(NC(=O)Nc3ccccc3)ccc2O1` the inhibition was 0.341% (inactive). In the case of `CO[C@H]1O[C@H](CO)[C@@H](OC(=O)Nc2ccccc2-c2ccccc2)[C@H](OC(=O)Nc2ccccc2)[C@H]1OC(=O)Nc1ccccc1`, the inhibition is reported as 8.45% (inactive). With `CCS(=O)(=O)N1CC(=O)N2[C@H](CO)[C@@H](c3ccc(C#CC4CCCC4)cc3)[C@@H]2C1` the inhibition was -0.752% (inactive). `CCCNC(=O)C[C@H]1C[C@H]2c3cc(NC(=O)COC)ccc3O[C@H]2[C@H](CO)O1` was tested, and the inhibition was -2.28% (inactive). `O=C(C[C@@H]1C[C@H]2c3cc(NC(=O)C4CCC4)ccc3O[C@H]2[C@@H](CO)O1)NCc1ccc2c(c1)OCO2` was tested, and the inhibition was 5.03% (inactive). For `CC(C)CC#Cc1cnc2c(c1)C(=O)N([C@H](C)CO)C[C@H](C)[C@H](CN(C)CC1CCOCC1)O2`, the inhibition was 23% (active). For `C[C@H]1CN([C@@H](C)CO)C(=O)Cc2cc(NC(=O)Nc3ccc4c(c3)OCO4)ccc2O[C@H]1CN(C)CC1CC1`, the inhibition was -1.18% (inactive). In the case of `O=C1NC(c2ccncc2)Nc2sc3c(c21)CCCC3` (configuration not stated), the inhibition is reported as 15.5% (active). For `c1ccc(CCc2ccccn2)cc1`, the inhibition was 9.65% (inactive). `CN(C)C(=O)C[C@H]1C=C[C@@H](NC(=O)C2CCC2)[C@@H](CO)O1` was tested, and the inhibition was -0.42% (inactive). In the case of `Cc1noc(C)c1S(=O)(=O)Nc1ccc2c(c1)C(=O)N([C@H](C)CO)C[C@H](C)[C@H](CN(C)C(=O)NC1CCCCC1)OCCCC[C@H](C)O2`, the inhibition is reported as 0.076% (inactive). In the case of `CCOC(=O)c1c(-c2ccccc2)oc2ccc(OCC(=O)NN)cc12`, the inhibition is reported as 6.17% (inactive). In the case of `CN(Cc1cccc2ncccc12)C(=O)CC1C(=O)NCCN1Cc1ccc(F)cc1` (configuration not stated), the inhibition is reported as 7.41% (inactive).
